Results taken from PubChem BioAssay (NCATS).
Inconclusive results are not listed. The source made the active and inactive calls. Unless noted, calls come from the whole dose curve; as a rule, active = well fitted curve in the direction sought with a large enough effect; inconclusive = small, poorly fitted or top-dose-only effect, or another doubt; inactive = no such curve, though single readings can be large; an effect the other way counts as inactive or inconclusive.

Tests used:
[1] = qHTS to identify inhibitors of the type 1 interferon - major histocompatibility complex class I in skeletal muscle: primary screen against the NCATS Pharmaceutical Collection (AID 1347407);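 note: luminescence of HiBiT knocked into endogenous HLA-B as interferon-induced MHC class I level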
Procedure, shortened: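 HLA-B HiBiT myoblasts, dexamethasone-free growth medium + 4 ng/ml IFN-b; compounds pinned 1 h after seeding, […] from 46 uM; 24 h, 37 C, 5% CO2; lytic HiBiT detection, 10 min RT, luminescence.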

[2] = molecular target: Protein phosphatase 1D (Homo sapiens) (UniProt O15297); assay: RapidFire Mass Spectrometry qHTS Assay for Modulators of WT P53-Induced Phosphatase 1 (WIP1) (AID 1347424);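 note: amount of dephosphorylated VEPPL-S-QETFS peptide product formed by WIP1; series mostly up to about 63 µM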
Chain of Protein phosphatase 1D (Homo sapiens) (O15297 whole entry, looked up): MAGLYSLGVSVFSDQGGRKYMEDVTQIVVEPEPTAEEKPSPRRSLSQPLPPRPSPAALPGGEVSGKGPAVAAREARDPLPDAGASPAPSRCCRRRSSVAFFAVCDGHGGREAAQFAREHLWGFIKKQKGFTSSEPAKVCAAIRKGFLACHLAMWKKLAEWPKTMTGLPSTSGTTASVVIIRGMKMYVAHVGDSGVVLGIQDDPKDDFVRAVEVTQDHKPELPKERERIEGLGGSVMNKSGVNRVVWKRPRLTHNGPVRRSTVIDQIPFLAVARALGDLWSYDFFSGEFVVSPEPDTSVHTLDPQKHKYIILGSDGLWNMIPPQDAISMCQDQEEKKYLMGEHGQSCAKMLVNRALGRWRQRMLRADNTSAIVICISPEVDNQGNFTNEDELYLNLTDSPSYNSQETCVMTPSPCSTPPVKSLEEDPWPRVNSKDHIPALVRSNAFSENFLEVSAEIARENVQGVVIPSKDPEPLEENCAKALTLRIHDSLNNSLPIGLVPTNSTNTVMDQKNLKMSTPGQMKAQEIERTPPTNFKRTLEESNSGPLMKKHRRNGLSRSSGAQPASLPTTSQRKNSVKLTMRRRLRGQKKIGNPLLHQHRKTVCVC
Procedure, shortened: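 WIP1 (10 nM final) was preincubated 1 h at room temperature with compounds in Tris-HCl pH 7.5, 30 mM MgCl2, TCEP, EGTA, BSA; 2 uM VEPPL-pS-QETFS phosphopeptide was added for 5 min, quenched with formic acid, and dephosphorylated product quantified by RapidFire MS.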

[3] = molecular target: Protein phosphatase 1D (Homo sapiens) (UniProt O15297); assay: Rhodamine-PBP qHTS Assay for Modulators of WT P53-Induced Phosphatase 1 (WIP1) (AID 1347425)
Procedure, shortened: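 Read-out: Rhodamine-PBP fluorescence (ex 525/em 598 nm) for released Pi, read each minute for 11 min after adding 10 uM VEPPL-pS-QETFS; signal taken as f1 minus pre-substrate f0. Enzyme 5 nM WIP1 with 1 hr room-temperature compound preincubation.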

[4] = Primary qHTS for inhibitors of SARS-S pseudo-typed particle cell entry (AID 1479145; calls by dose curve; note: nearly all actives have a fitted effect of over 45% in size)
[5] = Primary qHTS for Huh7 cytotoxicity: counterscreen for inhibitors of MERS-S pseudotyped particle cell entry (AID 1479147; calls by dose curve)
[6] = Primary qHTS for inhibitors of MERS-S pseudo-typed particle cell entry (AID 1479149; calls by dose curve; note: nearly all actives have a fitted effect of over 60% in size)
[7] = Primary qHTS for Vero E6 cytotoxicity: counterscreen for inhibitors of SARS-S pseudo-typed particle cell entry (AID 1479150; calls by dose curve)
[8] = Primary qHTS for inhibitors of La Crosse Virus (LACV) - induced cell death in SH-SY5Y cells (AID 1508616);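 note: top concentration of the series differs between compounds; higher means more rescue of cells from virus-induced death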
Procedure, shortened: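 SH-SY5Y cells (6000/well) plated 24 h, then given compounds by pin transfer and LACV at 0.01 MOI for 6 days at 37C. Viability measured by ATPLite luminescence, normalized to infected DMSO and uninfected DMSO.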

[9] = qHTS to identify inhibitors of the type 1 interferon - major histocompatibility complex class I in skeletal muscle: primary screen against the NCATS LOPAC collection (AID 1347405);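 note: lytic HiBiT luminescence reporting HLA-B protein level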
Procedure, shortened: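 CRISPR-engineered immortalized human myoblasts (C25cl48) with HiBiT fused to endogenous HLA-B*08:01, stimulated with 4 ng/ml IFN-beta. LOPAC compounds tested as a 7-point 1:4.3 titration (top 46 uM final), 24 h at 37 C; lytic HiBiT luminescence read.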

[10] = qHTS for inhibitors of adenylyl cyclases using a fission yeast platform: a pilot screen against the NCATS LOPAC library (AID 1347410)
Procedure, shortened: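 Read-out: fbp1-GFP fluorescence by laser scanning cytometry (488 nm laser), a gain of signal when AC/cAMP-PKA signalling is inhibited. Strain CHP2027 expressing AC9, GNAS and PDE4D2; compounds at up to 57 µM; 18 h, 30C.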

[11] = qHTS to identify inhibitors of the type 1 interferon - major histocompatibility complex class I in skeletal muscle: primary screen against the NCATS Mechanism Interrogation Plate v5.0 (MIPE) Libary (AID 1347411); note: nearly all actives have a fitted effect of over 65% in size
Procedure, shortened: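 Immortalized human myoblasts (C25cl48) with HiBit knocked into endogenous HLA-B*08:01 were stimulated with 4 ng/ml IFN-beta and given compounds in 11-point 1:3 titration from 46 uM. After 24 h at 37 C, lytic HiBiT luminescence was read.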

[12] = Validation qHTS assay for inhibitors of Activation Induced Cytidine Deaminase (AID): UDG Counterscreen signal (AID 1347427)
Procedure, shortened: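 Counterscreen read of UDG activity (2 U/mL, 4/3x) in the FRET deamination format with AID (1 uM, 4/3x), DJC20/DJC23 substrates (250 nM, 4x), 4 h at room temperature. NaOH stop, fluorescence at 560 ex/665 em.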

[13] = molecular target: Single-stranded DNA cytosine deaminase (Homo sapiens) (UniProt Q9GZX7); assay: Validation qHTS assay for inhibitors of Activation Induced Cytidine Deaminase (AID): AID signal (AID 1347429)
Chain of Single-stranded DNA cytosine deaminase (Homo sapiens) (Q9GZX7 whole entry, looked up): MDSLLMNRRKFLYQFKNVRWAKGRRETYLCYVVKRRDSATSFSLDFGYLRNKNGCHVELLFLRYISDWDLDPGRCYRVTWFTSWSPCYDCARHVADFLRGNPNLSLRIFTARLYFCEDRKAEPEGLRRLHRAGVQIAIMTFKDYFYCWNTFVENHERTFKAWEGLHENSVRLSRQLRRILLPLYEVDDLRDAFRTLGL
Procedure, shortened: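 FRET deamination assay: 1 uM AID (4/3x stock) with UDG, compound up to 114 uM, then 250 nM DJC20/DJC23 substrate (4x stock) for 4 hr at room temperature. NaOH added, 30 min; fluorescence read 540/590 nm.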

Measured: Potency

COP(=O)(OC)C(O)C(Cl)(Cl)Cl (stereo not given)
not listed: [9] | [10] | [11] | [12] | [13]
inactive: all other assays above

Cc1cccc(Cc2cnc[nH]2)c1C
not listed: [9] | [10] | [11] | [12] | [13]
inactive: all other assays above

CCC1(c2cccc(O)c2)CCCCN(C)C1 (stereo not given)
inactive: [1] | [2] | [3] | [4] | [5] | [6] | [7]

CC[C@H]1C[C@H]2[C@@H]3CCC4=CC(=O)CC[C@@H]4[C@H]3CC[C@]2(C)[C@H]1O
inactive: [1] | [2] | [3] | [5] | [7] | [8]

CNC(C)Cc1ccccc1OC (stereo not given)
not listed: [9] | [10] | [11] | [12] | [13]
inactive: all other assays above

CC(C)(O)C(Cl)(Cl)Cl
not listed: [9] | [10] | [11] | [12] | [13]
inactive: all other assays above

CC(C)=C[C@@H]1[C@@H](C(=O)OCc2coc(Cc3ccccc3)c2)C1(C)C
inactive: [1] | [2] | [3]

CC(Cc1ccccc1)NCc1ccccc1Cl (stereo not given)
not listed: [9] | [10] | [11] | [12] | [13]
inactive: all other assays above

O=C(O)Cc1ccccc1
not listed: [9] | [10] | [11] | [12] | [13]
inactive: all other assays above

CC(C)C(Br)C(=O)NC(N)=O (stereo not given)
inactive: [1] | [2] | [3] | [5] | [6] | [7] | [8]

O=C(O)c1nn(Cc2ccc(Cl)cc2Cl)c2ccccc12
inactive: [9] | [1] | [10] | [11] | [12] | [13] | [8]

CC1Sc2c(C(=O)O)c(=O)c3cc(F)c(N4CCNCC4)cc3n21 (stereo not given)
inactive: [1] | [2] | [3] | [8]

C[C@]12CC[C@H]3[C@@H](CC=C4C[C@@H](O)CC[C@@]43C)[C@@H]1CC[C@@H]2O
inactive: [1] | [2] | [3] | [8]

COCC(=O)N(c1c(C)cccc1C)C(C)C(=O)OC (stereo not given)
inactive: [1] | [2] | [3] | [8]

CCN(CC)C(C)C(=O)c1ccccc1 (stereo not given)
inactive: [1] | [2] | [3] | [8]

CCCN(CCC)CCc1c[nH]c2ccccc12
inactive: [1] | [2] | [3] | [8]

CN1CCc2cc(Cl)c(O)cc2[C@H]2c3ccccc3CC[C@@H]21
inactive: [1] | [2] | [3] | [8]

CC(C)=CCN1CC[C@@]2(C)c3cc(O)ccc3C[C@@H]1[C@@H]2C
inactive: [1] | [2] | [3] | [8]

CCOC(=O)C(c1c(O)c2ccccc2oc1=O)c1c(O)c2ccccc2oc1=O
inactive: [1] | [2] | [3] | [8]

CCOC(=O)NC(C)(C)Cc1ccc(Cl)cc1
inactive: [1] | [2] | [3] | [8]

CCO[C@H]1O[C@@H]2OC3(C)CC[C@H]4[C@H](C)CC[C@@H]([C@H]1C)[C@@]24OO3
inactive: [1] | [2] | [3] | [8]

O=C(CCl)c1ccc(Cl)cc1Cl
inactive: [1] | [2] | [3] | [8]

C[C@]12C=CC(=O)C=C1CC[C@@H]1[C@@H]2CC[C@@]2(C)[C@H]1CC[C@]2(C)O
inactive: [1] | [2] | [3] | [8]

C[C@H](CN1CCOCC1)C(C(=O)N1CCCC1)(c1ccccc1)c1ccccc1
inactive: [1] | [2] | [3] | [8]

CCCC(C)C1(CC)C(=O)N=C(S)NC1=O (stereo not given)
inactive: [1] | [2] | [3] | [8]

COc1ccc(OC)c(CC(C)N)c1 (stereo not given)
inactive: [1] | [2] | [3] | [8]

C1CN2CCC1CC2
inactive: [1] | [2] | [3] | [8]

CN(C)CCc1c[nH]c2ccc(O)cc12
inactive: [1] | [2] | [3] | [8]

Cc1ncc2n1-c1ccc(Cl)cc1C(c1ccccc1F)=NC2
inactive: [1] | [2] | [3] | [8]

CCC1(CC)C(=O)NC(=O)NC1=O
inactive: [1] | [2] | [3] | [8]

CCC(OC(C)=O)C(CC(C)NC)(c1ccccc1)c1ccccc1 (stereo not given)
inactive: [1] | [2] | [3] | [8]

COc1ccc2[nH]cc(CCN(C(C)C)C(C)C)c2c1
inactive: [1] | [2] | [3] | [8]

O=C(O)CCCCCCNC1c2ccccc2CCc2ccccc21
inactive: [1] | [2] | [3] | [8]

Nc1ccc(Cl)cc1C(=O)c1ccccc1F
inactive: [1] | [2] | [3] | [8]

CN1C[C@@H](NS(=O)(=O)N(C)C)C[C@@H]2c3cccc4c3c(cn4C)C[C@H]21
inactive: [1] | [2] | [3] | [8]

CNC(C)Cc1ccc2c(c1)OCO2 (stereo not given)
inactive: [1] | [2] | [3] | [8]

CC[C@H]1C[C@@H]2C[C@H]3c4[nH]c5ccc(OC)cc5c4CCN(C2)[C@@H]13
inactive: [1] | [2] | [3] | [8]

COc1cc(C[C@@H](C)N)c(OC)cc1C
inactive: [1] | [2] | [3] | [8]

CCN(CC)CCOC(=O)C(C)(c1ccccc1)c1ccccc1
inactive: [1] | [2] | [3] | [8]
